Sampled rows, rich in hits. Any-hit rate of the full collection: about 2.6%.
uPA generation – qHTS for Inhibitors of Cell Surface uPA Generation. cell surface uPA generation assay, qHTS. Potency, µM (highest dose often 38.3 µM), inactives show at the highest dose activity change, negative = inhibition, hits mostly inhibitors. actives 0.31% (n = 330,000). AID 540303, 2011; active = well fitted inhibition curve with a large enough effect; inconclusive = small, poorly fitted or top-dose-only effect; inactive = no such curve, though single readings can be large or run the other way; tested in mouse RAW 264.7 cells; note: potency is the fitted concentration of half-maximal effect; % is set by controls: 0 for no effect and ±100 for the full control effect; nearly all actives have a fitted effect of over 55% in size
TGFb inhibitor – qHTS for Inhibitors of TGF-b | AID 588855, 2011 | Potency, µM (series often up to 46.1 µM), inactives show at the top dose activity, negative = inhibition, hits mostly inhibitors | actives 1.2% (n = 410,000) | HepG2 CAGA-GFP TGF-b/SMAD3 reporter, GFP fluorescence, 18 h; TGF-beta stimulated, 500 pg/mL final; note: potency is the fitted concentration of half-maximal effect; % is set by controls: 0 for no effect and ±100 for the full control effect; nearly all actives have a fitted effect of over 65% in size
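TGF-beta reporter screen: HEPG2 CAGA-GFP, 1% FBS, 500 pg/mL TGF-beta final, 18 h; per-cell GFP summed per well; curves fitted and categorized by class.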
HepG2 tox-1 – qHTS for Inhibitors of TGF-b: Cytotox Counterscreen; HepG2 CAGA-GFP viability, ATP luminescence, 18 h; Potency, µM (top dose mostly 46.1 µM), without a hit: at the highest dose activity change, negative = cytotoxicity, hits mostly cytotoxic; actives 0.76% (n = 410,000); note: potency is the fitted concentration of half-maximal effect
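HepG2 CAGA-GFP cells (1000/well, DMEM with 1% FBS) received compound, then TGF-beta at 500 pg/mL final, and were incubated 18 hours at 37 degrees C. Viability was read by CellTiter-Glo luminescence. Media-only wells were set as complete cell-killing and DMSO as no toxicity.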
ATXN2 expr inh – Primary qHTS for Inhibitors of ATXN expression. HEK-293 ATXN2-luciferase reporter, luminescence, 24 h. Potency, µM (doses to about 57 µM), without a hit: top-dose activity change, negative = inhibition, most hits filed as inhibitors. actives 0.72% (n = 360,000). AID 1745845, 2022; note: potency is the fitted concentration of half-maximal effect; % is set by controls: 0 for no effect and ±100 for the full control effect; nearly all actives have a fitted effect of over 55% in size
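ATXN2-luciferase reporter cells (luciferase flanked by upstream and downstream ATXN2 gene portions) were treated 24 h at 37 °C with compounds at up to 57 uM. SteadyGlo luminescence gave expression; GF-AFC fluorescence gave viability.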
ATXN viability – Viability Counterscreen for Primary qHTS for Inhibitors of ATXN expression | actives 0.49% (n = 400,000) | S2 cells (HEK-293 line with an ATXN2-luciferase reporter) viability, CellTiter-Fluor protease fluorescence, 24 h | Potency, µM (highest dose often 56.7 µM), actives largely listed as cytotoxic; note: potency is the fitted concentration of half-maximal effect; nearly all actives have a fitted effect of over 40% in size
Giardia kill – Small Molecules that selectively kill Giardia lamblia: qHTS; activity change, % at 7.66 µM, hits read low; actives 0.15% (n = 340,000); Giardia lamblia trophozoite viability; in the data active = activity change below about -80%; inconclusive = between about -30% and that limit;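 note: parasites exposed to compound for two days anaerobically before the ATP read; % is set by controls: 0 for no effect and ±100 for the full control effect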
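Giardia trophozoites, 100 cells per well, were exposed to compounds for 48 hrs at 37 deg C under anaerobic conditions; viability was then read as ATP content by bioluminescence after 15-30 min at room temperature.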
TGFb CAGA inh – qHTS for Inhibitors of TGF-b: Confirmation of Cherry Picks; shares compounds with TGFb inhibitor; HepG2 CAGA-GFP TGF-b reporter, GFP fluorescence, 18 h; cells stimulated with TGF-beta, 500 pg/mL; Potency, µM (top dose mostly 46.1 µM), for inactives: at the top dose activity, negative = inhibition, actives largely listed as inhibitors; actives 63% (n = 1,600); note: potency is the fitted concentration of half-maximal effect; % is set by controls: 0 for no effect and ±100 for the full control effect; nearly all actives have a fitted effect of over 65% in size
HepG2 tox-2 – qHTS for Inhibitors of TGF-b: Cytotox Counterscreen for Cherry Picks | shares compounds with TGFb inhibitor | HepG2 CAGA-GFP viability, ATP luminescence, 18 h; cells stimulated with TGF-beta, 500 pg/mL | Potency, µM (top dose mostly 46.1 µM), for inactives: top-dose activity, negative = cytotoxicity, actives largely listed as inhibitors | actives 27% (n = 1,600); note: potency is the fitted concentration of half-maximal effect; % is set by controls: 0 for no effect and ±100 for the full control effect; nearly all actives have a fitted effect of over 70% in size
CCL64 TGFb inh – qHTS for Inhibitors of TGF-b: CCL64 Cells Orthogonal Assay for Cherry Picks; shares compounds with TGFb inhibitor; CCL64 CAGA-GFP reporter, TGF-b stimulated, GFP fluorescence, 18 h; Potency, µM (doses to about 46.1 µM), for inactives: at the top dose activity, negative = inhibition, usual class: inhibitors; actives 41% (n = 1,600); AID 720536, 2013; note: potency is the fitted concentration of half-maximal effect; nearly all actives have a fitted effect of over 65% in size
TGFb COP inh – qHTS for Inhibitors of TGF-b: Hit Validation in HepG2 Cells using COP promoter; actives 3% (n = 1,600); HepG2 COP-GFP TGF-b reporter, GFP fluorescence, 18 h; cells stimulated by added recombinant TGF-beta; Potency, µM (highest dose often 46.1 µM), for the others: at the highest dose activity, negative = inhibition, most hits filed as inhibitors; shares compounds with TGFb inhibitor; note: potency is the fitted concentration of half-maximal effect; nearly all actives have a fitted effect of over 70% in size
Numbers without * were called inactive; i = inactive; ? = inconclusive; · = not tested or not shown; [ ] = remark or other dose. Unless noted, calls come from the whole dose curve; as a rule, active = well fitted curve in the direction sought with a large enough effect; inconclusive = small, poorly fitted or top-dose-only effect, or another doubt; inactive = no such curve, though single readings can be large; an effect the other way counts as inactive or inconclusive.

SMILES | uPA generation | TGFb inhibitor | HepG2 tox-1 | ATXN2 expr inh | ATXN viability | Giardia kill | TGFb CAGA inh | HepG2 tox-2 | CCL64 TGFb inh | TGFb COP inh
CN(c1ccc(F)cc1)S(=O)(=O)c1ccc(Cl)c(C(=O)Nc2ccc3c(c2)CCC3)c1 | 7% | 11µM* | 1% | -10% | i | 4 | ? | -12% | -20% | -7%
CC(=O)N1N=C(c2ccc(C)o2)CC1c1ccc(Br)cc1 (stereo not drawn) | · | -2% | -10% | 61% | i | -9 | · | · | · | ·
COc1cc(/C=C/C(=O)c2ccc([N+](=O)[O-])o2)ccc1O | ? | 1.1µM* | -45% | ? | 3.5µM* | -12 | 4.1µM* | 8.2µM* | 2.9µM* | ?
CCOC(=O)CCc1ccc(NC(=O)/C=C/c2ccc([N+](=O)[O-])o2)cc1 | -6% | 4.5µM* | 10µM* | ? | 8.4µM* | -23 | 9.2µM* | 13µM* | ? | -31%
O=C(NNC(=O)c1ccc([N+](=O)[O-])o1)c1ccccc1 | -8% | 7.9µM* | -26% | -24% | ? | -98* | 16µM* | 18µM* | 3% | 52%
CN(C)c1ccc(/C=N/N(CCC(=O)NC(C)(C)C)C2=NS(=O)(=O)c3ccccc32)cc1 | -4% | 8% | -11% | 1% | i | 5 | · | · | · | ·
COc1cccc(C(=O)NCC2Cc3cccc(-c4cccnc4)c3O2)c1 (stereo not drawn) | · | · | · | · | i | · | · | · | · | ·
COc1cccc(/C=C2/CCC(CN(C)C)C2=O)c1 (stereo not drawn) | -10% | 2.5µM* | -98% | 13µM* | · | -21 | 2.6µM* | 5.8µM* | 1.5µM* | ?
Oc1c(Cl)cc(CN2CCOCC2)c2cccnc12 | ? | 2.5µM* | -49% | · | ? | 5 | ? | ? | ? | 6%
Cc1cccc(NS(=O)(=O)c2ccc(C)c(C(=O)NC3CCN(Cc4ccccc4)CC3)c2)c1 | -25% | 10µM* | -16% | · | · | -6 | ? | -28% | ? | 5%
C[C@H]1NCc2cc(-c3ccc4c(=O)c(C(=O)O)cn(C5CC5)c4c3OC(F)F)ccc21 | · | · | · | 5%[25.6 µM] | i | · | · | · | · | ·
Cc1nc2ccccc2nc1CN1CCOc2ccc(CN3CCc4sccc4C3)cc2C1 | · | · | · | · | i | · | · | · | · | ·
COc1ccc2cc(CNCc3ccccc3C(F)(F)F)c(N3CCCC(CO)C3)nc2c1 (stereo not drawn) | · | · | · | · | i | · | · | · | · | ·
O[C@@H]1[C@@H](O)C=C2CCN3Cc4cc5c(cc4[C@H]1C23)OCO5 (stereo partly drawn) | 1µM* | 3.5µM* | 2% | 3.5µM* | ? | 0 | 0.92µM* | ? | 1.3µM* | 22%
Cc1ccc(OCCNC(=O)/C=C/c2ccc([N+](=O)[O-])cc2)cc1C | 8% | ? | 0% | -7% | i | 24 | -23% | -2% | -9% | 2%
Cc1ccc(SC[C@H](C)CN2CC[C@H](C)CCC2=O)cc1 | 0% | -30% | -27% | -16% | ? | 13 | · | · | · | ·
Brc1ccc[n+](CCc2ccccc2)c1 | · | 17% | -21% | · | · | · | · | · | · | ·
COc1ccc(-c2cc3nc(NCC4CCCCC4)n(C)c(=O)c3s2)cc1OC | · | 10µM* | -29% | ? | ? | · | ? | ? | ? | 65%
O=C(Nc1ccc(Cl)cc1)Nc1csc([N+](=O)[O-])c1 | -8% | 4µM* | -26% | ? | i | ? | 6.5µM* | 6.5µM* | 5.2µM* | 76%
COc1ccc(-c2cccc(-c3cc(=O)oc4cc(OC)cc(OC)c34)c2)cc1 | 0.79µM* | 1.4µM* | 3% | 6% | i | 7 | 1.6µM* | -1% | 1.5µM* | -25%
O/N=C(/C[n+]1cccc(Br)c1)c1ccc2ccccc2c1 | · | 1% | -27% | · | · | · | · | · | · | ·
COc1ccc(/C=C/c2ccc3ccccc3n2)cc1OC | · | -2% | -19% | · | · | · | · | · | · | ·
CCC1CN(CCNC(=O)c2cccnc2OC)Cc2cc(OC)ccc2O1 (stereo not drawn) | · | · | · | · | i | · | · | · | · | ·
CCC(C)Sc1ccc([C@@H]2[C@@H]3C(=O)N(CC)C(=O)[C@@H]3[C@]3(C(=O)OC)CCCCN23)cc1OC (stereo partly drawn) | 4% | ? | -7% | -5% | i | 0 | ? | 2% | -23% | 5%
Cc1nn(-c2cccc(Cl)c2)c2nc(C(F)(F)F)[nH]c(=O)c12 | -12% | 11µM* | -21% | ? | ? | -2 | 6.5µM* | 8.2µM* | 2.9µM* | 36%
COc1cc(C(=O)N2CCNC(=O)C2CC(=O)Nc2ccc(C)c(C)c2)cc(OC)c1OC (stereo not drawn) | · | -10% | 1% | 9% | i | · | · | · | · | ·
CCOC(=O)C1CCCN(C(=O)Cc2ccc(C)cc2)C1 (stereo not drawn) | -4% | 10µM* | 4% | -16% | i | ? | -7% | -2% | 24% | -10%
O=C(COc1c(Br)cc(Br)c2cccnc12)N1CCCCC1 | -6% | -19% | -14% | 1% | i | 28 | · | · | · | ·
CCCCCCN1C[C@H](n2cc(COC(=O)c3ccccc3)nn2)[C@@H](O)C[C@@H]1c1ccccc1 | · | ? | -93% | 0% | ? | · | · | · | · | ·

Source: PubChem
